“And” between values parts separate entries of the source, which are not always exact repeats. Identical values can stand only once. The campaign covered roughly 16,000 compounds. About 4,000 (25%) were called active. Roughly 26% stayed inconclusive and do not appear here. Not all results are given here. Unmarked numbers belong to inactive results. Calls come from the whole dose curve; as a rule, active = well fitted curve in the direction sought with a large enough effect; inconclusive = small, poorly fitted or top-dose-only effect, or effect the other way; inactive = no such curve, though single readings can be large or run the other way.
% is set by controls: 0 for no effect and ±100 for the full control effect.

Chain of Cytochrome P450 2C9 (Homo sapiens) (P11712 whole entry, looked up): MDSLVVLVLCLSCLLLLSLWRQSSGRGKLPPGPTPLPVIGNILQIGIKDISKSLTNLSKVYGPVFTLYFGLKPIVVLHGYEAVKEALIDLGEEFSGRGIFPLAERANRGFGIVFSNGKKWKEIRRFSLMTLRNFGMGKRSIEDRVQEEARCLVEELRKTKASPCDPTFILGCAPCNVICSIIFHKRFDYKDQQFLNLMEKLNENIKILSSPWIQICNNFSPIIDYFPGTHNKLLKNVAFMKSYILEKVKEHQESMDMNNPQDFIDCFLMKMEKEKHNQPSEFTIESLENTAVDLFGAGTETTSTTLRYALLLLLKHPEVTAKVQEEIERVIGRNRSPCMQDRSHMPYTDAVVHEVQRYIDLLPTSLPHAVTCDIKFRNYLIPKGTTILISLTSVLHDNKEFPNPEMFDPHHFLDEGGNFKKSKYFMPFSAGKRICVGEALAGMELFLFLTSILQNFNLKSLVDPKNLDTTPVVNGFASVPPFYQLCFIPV

The assay addresses Cytochrome P450 2C9 (Homo sapiens) (UniProt P11712). In words: Cytochrome panel assay with activity outcomes. Conditions: recombinant CYP, pro-luciferin dealkylation, luminescence, p450-cyp2c9; series mostly up to 57.1 µM; activity, negative = inhibition: at the top concentration.
With `COc1ccc(Oc2ncc3nc(C)c(=O)n(C)c3n2)cc1`, the “activity, negative = inhibition” value was 7.96%.

For `Cc1ccc(C)c(NC(=O)c2ncn[nH]2)c1`, the “activity, negative = inhibition” value was -17.4%.

For the compound `O=C(OCc1nc2ccccc2s1)c1ccc(Br)s1`, the AC50 is 4.47 µM (active). Take `C[C@@H](C1=C(CCN(C)C)Cc2ccccc21)c1ccccn1`: the AC50 is 0.501 µM (active). As for `CN(C)c1cc(=O)n2c(n1)SCCC2`, the “activity, negative = inhibition” value was -4.22%. For `CN1CCN(c2ncc3nc(-c4ccccc4)c(=O)n(Cc4ccc(F)cc4)c3n2)CC1`, the “activity, negative = inhibition” value was -26.1%. Take `COc1cc(C2C(C(=O)c3ccc(C)o3)=C(O)C(=O)N2CCc2ccccc2)ccc1O` (configuration not stated): the AC50 is 7.08 µM (active). On the same count and under the same terms, then `Cc1ccc2nc(-c3cccnc3)oc2c1`, with 25.1 µM (active); and `CCSc1ncc(/C=N/Nc2ccc(F)cc2)n1C`, with 12.6 µM (active); and `N#Cc1cccc(NC(=O)N2CC3(CCN(C(=O)c4cc(C(F)(F)F)cc(C(F)(F)F)c4)CC3)C2)c1`, with 12.6 µM (active).

With `CC(NC(=O)CN1CCCC1)C12CC3CC(CC(C3)C1)C2` (configuration not stated), the “activity, negative = inhibition” value was -12%.

As to `CC(=O)C1=NOC(CNC(=O)c2c(-c3ccccc3Cl)noc2C)C1` (configuration not stated), the “activity, negative = inhibition” value is -24.8%. Take `O=c1c(-c2cc(F)cc(F)c2)nc2cnc(N3CCNCC3)nc2n1C1CC1`: the AC50 is 0.158 µM (active). With `Nc1cc(-c2nn[nH]n2)ccc1F`, the AC50 is 12.6 µM (active). As for `Cc1c(Br)c([N+](=O)[O-])nn1CC(=O)NCc1ccccn1`, the “activity, negative = inhibition” value is -8.45%. The same measure, in the same setting: under `N#C/C(=C\c1ccc(O)c(O)c1)C(=O)Nc1ccccc1` stands -18.9%; under `C[C@]12CC[C@H]3c4ccc(O)cc4CC[C@@H]3[C@H]1C/C(=N/O)[C@H]2O`, 21.3% [at 11.4 µM]. Turning to `O=c1c(C=Nc2ccc(Oc3ccccc3)cc2)c[nH]n1-c1cccc(Cl)n1`, the AC50 was 6.31 µM (active). Turning to `O=C(CCCn1c(=S)[nH]c2ccc(Br)cc2c1=O)N1CCN(c2ccccn2)CC1`, the AC50 is 3.16 µM (active).

As to `O=C(O)[C@H](Cc1c[nH]c2ccccc12)N1C(=O)c2ccccc2C1=O`, the activity, negative = inhibition was 6.23% [at 11.4 µM].

On to `CCOc1ccc(NC(=O)N(C2CCCCC2)C(C)c2ccncc2)cc1` (configuration not stated), for which the half-maximal activity concentration (AC50) is 3.55 µM (active). Turning to `CCCCN(c1ccccc1)c1ncnc2c1cnn2C`, the activity, negative = inhibition is 1.33% [at 11.4 µM].

On to `N#CCCn1c(=O)cnc2cnc(Oc3ccccc3)nc21`, for which the “activity, negative = inhibition” value is 9.43%. For the compound `Cc1cc([N+](=O)[O-])ccc1NCc1ccccc1`, the AC50 is 3.55 µM (active).

With `Cc1ccc(C(=O)NCc2ccc(N3CCN(C(=O)OC(C)(C)C)CC3)cc2)cc1`, the “activity, negative = inhibition” value was -18.2%. The same measure, in the same setting: then `COc1ccc(CNc2ccnc(-c3ccc(C(=O)N(C)C)cc3)n2)c(OC)c1`, with -2.88% [at 2.29 µM]; and `O=C(c1ccco1)N1CCC2(CCN(Cc3ccccc3)CC2)CC1`, with 6.93%. `O=C(N/N=C/c1ccccn1)c1ccc(Br)o1`: the “activity, negative = inhibition” value was -46.8%.

For the compound `C=CCNCCOCCOc1ccc(C)cc1[N+](=O)[O-]`, the “activity, negative = inhibition” value is -25.4%. Still for that read-out and setting: then `O=C(O)CCC(=O)c1ccc2ccc3cccc4ccc1c2c34`, with 4.8% [at 11.4 µM]; and `O=C(c1cc(C(F)(F)F)cc(C(F)(F)F)c1)N1CCC2(CC1)CN(c1ccccc1)C2`, with -7.28%. On the same count and under the same terms, then `CCCN(CCc1ccccc1)[C@H]1CCc2c(O)cccc2C1`, with -0.0564%. `O=C(c1csnn1)N1CCC2(CC1)CN(Cc1cc(C(F)(F)F)cc(C(F)(F)F)c1)C2`: the “activity, negative = inhibition” value was 17.2%. Take `Cc1cc(O)c(/C=N/Nc2cccc(Cl)c2)c(=O)o1`: the AC50 is 3.16 µM (active). Same read-out and setting: under `CNC(=O)c1sc(SC)cc1-c1ccc(Cl)cc1` stands 5.62 µM (active).

As for `Cc1c(Cl)cccc1NC(=O)CN1CCC(C(O)(c2ccccc2)c2ccccc2)CC1`, the AC50 was 2 µM (active).

In the case of `Cc1ccc(NC(=O)NNC(=O)C2CC(c3cccnc3)=NO2)cc1` (configuration not stated), the “activity, negative = inhibition” value was -11.6%. Turning to `CN(C(=O)CCCOc1ccc2[nH]c(=O)ccc2c1)C1CCCCC1`, the “activity, negative = inhibition” value was 25.2%. `C[C@H](O/N=C1/[C@H]2O[C@@H]2[C@@H](O)[C@H]2[C@H]1CCn1c(=O)n(-c3ccccc3)c(=O)n12)c1cn([C@H](CO)Cc2ccccc2)nn1`: the activity, negative = inhibition was -5.06% [at 11.4 µM] and -0.376% [at 11.4 µM]. On to `Cc1nn(S(=O)(=O)c2cccs2)c(C)c1Sc1ccc([N+](=O)[O-])cc1`, for which the AC50 was 4.47 µM (active). As to `C/C(=N\NC(=S)Nc1cccc(C)c1)c1ccccc1`, the AC50 was 6.31 µM (active). Consider `COCCNc1ccnc(-c2c(C)noc2C)n1`, for which the activity, negative = inhibition was 17.7% [at 2.29 µM]. On to `CCN(c1ccccc1)S(=O)(=O)c1ccc(NC(=S)NC(=O)c2ccc(Br)o2)cc1`, for which the AC50 was 1.58 µM (active).

`COc1cccc([C@@H]2Oc3ccc(OC)cc3/C(=N/O[C@@H](C)c3cn([C@H]4COC[C@H]4O)nn3)[C@@H]2O)c1`: the activity, negative = inhibition was -15.5% [at 11.4 µM]. In the case of `CO[C@H]1[C@H](O[C@H]2O[C@@H](C)[C@@H](O[C@@H]3C[C@](C)(O)[C@H](OC(=O)CC(C)C)[C@H](C)O3)[C@@H](N(C)C)[C@@H]2O)[C@@H](CC=O)C[C@@H](C)[C@@H](O)/C=C\C=C/C[C@@H](C)OC(=O)C[C@H]1OC(C)=O`, the “activity, negative = inhibition” value is 9.52% [at 25.6 µM]. The same measure, in the same setting: then `COc1ccc(C(=O)N2CCC3(CCCN(Cc4ccccc4OC)C3)CC2)cc1`, with -18.1%. Turning to `O=[N+]([O-])c1cccc(-c2nc(-c3ccccc3)c(-c3cccs3)[nH]2)c1`, the “activity, negative = inhibition” value was -24.6%. For `CCc1c(C)c(C#N)c2nc3ccccc3n2c1N1CCN(c2cc(C)ccn2)CC1`, the half-maximal activity concentration (AC50) is 1.26 µM (active). Same read-out and setting: then `Cc1ccc(C(C(=O)NCc2ccco2)N(C(=O)CNC(=O)c2cccs2)c2ccc(C)cc2C)cc1` (configuration not stated), with 0.447 µM (active). Regarding `CC(=O)OCC1=C(C(=O)O)N2C(=O)[C@@H](NC(=O)Cc3cccs3)[C@@H]2SC1`, the AC50 entry was “inactive”.

On to `N[C@@H](CS(=O)O)C(=O)O`, for which the “activity, negative = inhibition” value was -5.61%. Still for that read-out and setting: then `Cc1nnc(NS(=O)(=O)c2ccc(N)cc2)s1`, with -21.3% [at 25.6 µM]. On to `NC1(C(=O)O)C[C@H](C(=O)O)[C@H](C(=O)O)C1` (some centres not stated), for which the AC50 is 6.31 µM (active). Turning to `CC(=O)N1CCC2(CC1)CCN(c1cccc(-c3ccccc3)c1)CC2`, the “activity, negative = inhibition” value is -15%.

On to `COc1ccc2c(Cl)c(C(=O)NCCCn3ccnc3)sc2c1Cl`, for which the AC50 is 0.891 µM (active). With `Cc1sc(=NC(=O)c2ccco2)n(C)c1-c1ccc(F)cc1`, the AC50 is 8.91 µM (active). The same measure, in the same setting: under `CCCCCCCCCCCCC/C=C\[C@@H](O)[C@H](CO)NC(C)=O` stands 3.16 µM (active).

Take `CC(Cc1ccccc1)C(=O)NCc1ccccn1` (configuration not stated): the “activity, negative = inhibition” value was -5.93%. The same measure, in the same setting: then `COc1cc2c(cc1OC)C(C(=O)N1CCOCC1)C(c1cccs1)N(C)C2=O` (configuration not stated), with 13.6%; and `Cl/C(=C\n1cncn1)c1ccc(Cl)cc1Cl`, with 5.68%; and `C/C(=N\NC(=O)c1cccc(Br)c1)c1ccc(Br)cc1`, with -20.4%. Turning to `Cc1ccccc1-c1nc(N2CCN(C)CC2)c2ccccc2n1`, the activity, negative = inhibition was 5.44% [at 2.29 µM].

The term AC50 denotes the midpoint of the concentration-response curve, whichever way the signal moves.

These data come from PubChem BioAssay AID1851 (National Center for Advancing Translational Sciences (NCATS), 2009).
